Assay results from PubChem BioAssay AID1053 (University of Pittsburgh Molecular Library Screening Center, 2008).
Where “and” joins values, the source holds several entries; their conditions need not be identical. Equal values may be shown once. Calls of active or inactive are those of the source. How the calls were made is not given here.

Target: Serine/threonine-protein kinase PLK1 (Homo sapiens) (UniProt P53350)
Assay: Plk1 polo box domain binding inhibitors, SAR follow-up, biochemical, fluorescence polarization, purchased analogs (AID 1053)
Settings: Plk1 PBD fluorescence polarization peptide binding; at 20 µM; hits give high values

Serine/threonine-protein kinase PLK1 (Homo sapiens), sequence (P53350 whole entry, looked up, the tested form may be a part): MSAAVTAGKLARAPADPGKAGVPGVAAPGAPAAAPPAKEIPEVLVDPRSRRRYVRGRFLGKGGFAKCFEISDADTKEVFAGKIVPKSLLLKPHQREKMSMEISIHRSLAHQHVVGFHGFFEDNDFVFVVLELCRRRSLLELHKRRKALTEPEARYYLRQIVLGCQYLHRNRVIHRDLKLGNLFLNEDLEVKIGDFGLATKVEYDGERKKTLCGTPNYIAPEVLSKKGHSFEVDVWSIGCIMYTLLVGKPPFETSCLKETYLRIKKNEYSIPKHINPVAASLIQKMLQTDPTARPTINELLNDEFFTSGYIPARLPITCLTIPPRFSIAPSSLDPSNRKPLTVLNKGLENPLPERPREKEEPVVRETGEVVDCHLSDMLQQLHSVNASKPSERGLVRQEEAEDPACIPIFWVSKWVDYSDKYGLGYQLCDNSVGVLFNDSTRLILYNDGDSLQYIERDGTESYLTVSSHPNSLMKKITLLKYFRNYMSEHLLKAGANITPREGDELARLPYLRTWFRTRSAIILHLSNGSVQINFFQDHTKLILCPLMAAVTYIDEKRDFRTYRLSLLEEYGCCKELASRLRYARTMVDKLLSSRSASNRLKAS

inhibition, inactive:
Cn1c(=O)[nH]c2nnc(-c3ccc4c(c3)OCO4)nc2c1=O -38.9% and 28%
CC(=O)N(/C=C1\Sc2ccccc2C1=O)c1ccc(C)cc1 -201% and -215% and -234%
Cc1ccccc1-c1nnc2[nH]c(=O)n(C)c(=O)c2n1 -8.49% and -8.27%
CC(=O)N(CN1C(=O)c2cc(Cl)c(Cl)cc2C1=O)c1ccc(C)c(Cl)c1 -45.5%
CC(=O)N(CN1C(=O)c2ccccc2C1=O)c1ccccc1Cl -37.3% and -49.8%
CCOC(=O)c1ccc(N=Cc2c(O)n(CC)c(=O)[nH]c2=O)cc1 -76.6%
CC(=O)N(CN1C(=O)c2ccccc2C1=O)c1ccc(F)cc1 -46.9%
CCOC(=O)c1ccc(NC(=O)c2c(C)cc(=O)oc2C)cc1 -118%
CCOC(=O)c1ccc(NC(=O)c2ccc3nc(N)sc3c2)cc1 -36.9%
CCOC(=O)c1ccc(NC(=O)c2ccc(Cl)c(Cl)c2)cc1 6.96%
Cc1ccc(-c2nnc3[nH]c(=O)n(C)c(=O)c3n2)cc1 -28.5% and -24.3%
Cc1ccc(N(CN2C(=O)c3ccc([N+](=O)[O-])cc3C2=O)C(=O)C(c2ccccc2)c2ccccc2)cc1 -39.6%
COc1cc(C=C2C(=O)NC(=O)NC2=O)ccc1OCc1c(C)no[n+]1[O-] -67.5%
CCOC(=O)c1ccc(N=Cc2c(O)n(Cc3cccs3)c(=O)[nH]c2=O)cc1 -25.6%
CC(=O)N(/N=C1\Sc2ccccc2C1=O)c1ccc(Br)cc1 34.2%
CCOC(=O)c1ccc(NC(=O)c2cncc(Br)c2)cc1 -31.4%
CC(=O)N(/N=C1\Sc2ccccc2C1=O)c1ccccc1Cl -48.1%
CC(=O)N(CN1C(=O)c2cccc([N+](=O)[O-])c2C1=O)c1ccc2c(c1)oc1ccccc12 -35.9%
Cn1c(=O)c2nc(-c3ccccc3)c(=O)[nH]c2n(C)c1=O -31.3%
CCOC(=O)c1ccc(NC(=O)C2C3C=CC(C3)C2(C)C(=O)O)cc1 (stereo unspecified) -56.5%
CCn1nc(-c2cccc(Cl)c2)nc2c(=O)n(C)c(=O)nc1-2 -5.43% and -17.8%
CC(=O)N(/N=C1\Sc2ccccc2C1=O)c1ccccc1I -47.1%
CCCOC(=O)c1ccc(NC(=O)c2c(F)c(F)c(F)c(F)c2F)cc1 -41.6%
CCn1nc(-c2ccccc2C)nc2c(=O)n(C)c(=O)nc1-2 2.2% and 21.7%
CCN(CC)CCOC(=O)c1ccc(N=Cc2c(O)n(-c3c(C)cc(C)cc3C)c(=O)[nH]c2=O)cc1 -134%
CCn1nc(-c2ccc(C(=O)OC)cc2)nc2c(=O)n(C)c(=O)nc1-2 -9.29%
CCOC(=O)c1ccc(N=Cc2c(O)n(-c3cccc(C)c3)c(=O)[nH]c2=O)cc1 -57.1%
CC(=O)N(CN1C(=O)c2ccccc2C1=O)c1ccc(Cl)c(Cl)c1 -88.3%
CC(=O)N(CN1C(=O)c2ccccc2C1=O)c1cccc(C)c1 -35.8%
CCCOC(=O)c1ccc(NC(=O)c2cc(-c3cccs3)nc3c(C)c(Cl)ccc23)cc1 36.6%
Cn1c(=O)[nH]c2nnc(-c3ccc(C(F)(F)F)cc3)nc2c1=O -39.5% and -40.5%
O=c1[nH]c2c(c(O)c1-c1ccccc1)c(=O)n(-c1ccccc1)c(=O)n2-c1ccccc1 -40.4%
CCOC(=O)c1ccc(N=Cc2c(O)n(Cc3ccccc3)c(=O)[nH]c2=O)cc1 -22.9%
CCn1nc(-c2ccc(OC)cc2)nc2c(=O)n(C)c(=O)nc1-2 28%
CCCCCC(=O)N(CN1C(=O)c2ccccc2C1=O)c1ccc(OCc2ccccc2)cc1 -7.17%
CN(C)c1ccc(-c2nnc3c(n2)c(=O)n(C)c(=O)n3C)cc1 -22%
